This is part of a sample that, as a whole, favours compounds with a hit. Of some 83,000 tested, about 20% had one in any assay.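 96-well plates, one dose, 48 hours. Percent growth reported; active if below 10.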 Unmarked numbers belong to inactive results. Activity calls are given as the source filed them.

Here are results for 16 compounds from PubChem BioAssay (NCI).

Holding throughout (assay): NCI-60 one-dose screen, 48 h (100 = growth as untreated, 0 = no growth, -100 = all killed)
One assay relates to DU-145 prostate. The note with it: 10 µM unless noted.
Another assay concerns K-562 leukemia. The conditions noted are these: 10 µM unless noted.
A further assay deals with MALME-3M melanoma. The note with it: 10 µM unless noted.
The test system of a further assay is RXF 393 renal. The conditions noted are these: 10 µM unless noted.
The test system of another assay is SF-268 CNS. The note with it: 10 µM unless noted.
Another assay concerns SF-295 CNS. The note with it: 10 µM unless noted.
For the next assay, the system named is SF-539 CNS. The conditions noted are these: 10 µM unless noted.
For another assay, the system named is MDA-MB-231 breast. The note with it: 10 µM unless noted.
In a further assay the test system is M14 melanoma. The conditions noted are these: 10 µM unless noted.
The next assay concerns UACC-257 melanoma. The conditions noted are these: 10 µM.

For the compound `CCC(c1ccc(OC)cc1)C(CC)c1ccc(O)c(CN2CCCC2)c1` (stereo not given), the growth in the assay with DU-145 prostate was 43.3%; in the assay with K-562 leukemia, -32.1% (active); with MALME-3M melanoma, -56.1% (active); with RXF 393 renal, -31.1% (active); in the assay with SF-268 CNS, 21.2%; in the assay on SF-295 CNS, -51.2% (active). In the assay on SF-539 CNS, the growth is -18.9% (active).

`CCCCCCCC/C=C\CCCCCCCCOc1ccccc1CCOP(=O)(O)OCC[N+](C)(C)C`: the growth in the assay with DU-145 prostate is 86.6%; in the assay with K-562 leukemia, 72.7%; in the assay with MALME-3M melanoma it was 93%; in the assay with MDA-MB-231 breast, 73.9%; in the assay with SF-268 CNS, 44.9%; in the assay with SF-295 CNS it was 69.2%. For the same compound, the values for the growth with SF-539 CNS and with M14 melanoma were 84.8% and 84.4%, respectively.

With `CC(C)(C)c1cn2cccc(C(=O)N3CCN(CC(=O)Nc4ccc(Cl)cc4C(=O)c4ccccc4Cl)CC3)c2n1`, the growth in the assay with DU-145 prostate is 73.3%; with K-562 leukemia it was 33.5%; in the assay on MALME-3M melanoma it was 86.4%; in the assay on MDA-MB-231 breast, 73.5%; in the assay on SF-268 CNS it was 85.8%; in the assay on SF-295 CNS it was -5.34% (active). In addition, the growth with SF-539 CNS was 51.4%; in the assay with M14 melanoma, 48.5%.

With `CCN1C(=O)N(CC)C2C1NN=c1s/c(=C3\C(=O)N(C4CCCC4)c4ccccc43)c(=O)n12` (stereo not given), the growth is 7.65% (active) in the assay on DU-145 prostate; 4.67% (active) with K-562 leukemia; 57.4% in the assay on MALME-3M melanoma; 19.7% with MDA-MB-231 breast; 43.4% in the assay with SF-268 CNS; -6.11% (active) in the assay with SF-295 CNS. For the same compound, the growth is -39.3% (active) in the assay on SF-539 CNS and 2.66% (active) with M14 melanoma.

Turning to `O=C1Nc2cc(Cl)ccc2Oc2cc(Oc3ccccc3)ccc21`, the growth with DU-145 prostate was 71.5%; in the assay with K-562 leukemia, 25.5%; in the assay on MALME-3M melanoma it was 87.1%; in the assay on MDA-MB-231 breast, 63.9%; with SF-268 CNS, 63%; in the assay with SF-295 CNS, 49%. Further, the growth in the assay with SF-539 CNS was 64.7%; in the assay on M14 melanoma, 41.1%.

For `O=c1oc2c([nH]c3ccc4ccccc4c32)c2ccccc12`, the growth in the assay on DU-145 prostate was 106%; in the assay with K-562 leukemia it was 124%; with MALME-3M melanoma, 115%; in the assay on MDA-MB-231 breast it was 112%; with SF-268 CNS it was 115%; in the assay with SF-295 CNS, 99.6%. Also, the growth is 102% in the assay with SF-539 CNS and 109% with M14 melanoma.

`COc1ccc(NC(=S)/N=c2\oc3c(OC)cccc3cc2-c2cc3ccccc3[nH]2)cc1`: the growth in the assay with DU-145 prostate was 62.6%; in the assay with K-562 leukemia it was 81.4%; with MALME-3M melanoma, 63.5%; in the assay with MDA-MB-231 breast it was 42.2%; in the assay on SF-268 CNS, 73%; with SF-295 CNS, 84.6%. For the same compound, the values for the growth in the assay with SF-539 CNS and with M14 melanoma were 26.4% and 93.5%, respectively.

As for `CCCCCC/C=C\CCCCCCCCOc1ccc(CCOP(=O)(O)OCC[N+](C)(C)C)cc1`, the growth in the assay with DU-145 prostate is 98%; in the assay on K-562 leukemia, 74.8%; in the assay with MALME-3M melanoma, 103%; in the assay with MDA-MB-231 breast, 88.3%; in the assay with SF-268 CNS, 66.7%; with SF-295 CNS it was 89.9%. Further, the values for the growth with SF-539 CNS and in the assay on M14 melanoma were 94.7% and 88.1%, respectively.

For `COc1cc(NS(C)(=O)=O)ccc1Nc1c2ccc([N+](=O)[O-])cc2nc2c(C)cccc12`, the growth in the assay on DU-145 prostate is -13.1% (active); in the assay on K-562 leukemia, 4.57% (active); in the assay on MALME-3M melanoma it was 14.4%; in the assay with RXF 393 renal it was 10.4%; with SF-268 CNS, 7.28% (active); with SF-295 CNS it was -43.7% (active). Further, the growth in the assay on SF-539 CNS was -13.7% (active); in the assay on UACC-257 melanoma, 2.11% (active); in the assay with M14 melanoma, 22.6%.

`CC(=O)OCC1OC(OCC2OC(OC(C)=O)C(OC(C)=O)C(OC(C)=O)C2OC(C)=O)C(OC(C)=O)C(OC(C)=O)C1OC(C)=O` (stereo not given): the growth is 110% in the assay with DU-145 prostate; 106% in the assay on K-562 leukemia; 108% in the assay with MALME-3M melanoma; 71% in the assay on RXF 393 renal; 105% with SF-268 CNS; 99.3% in the assay on SF-295 CNS. The growth with SF-539 CNS is 108%; in the assay with UACC-257 melanoma, 95.8%; in the assay with M14 melanoma, 107%.

On to `CCN1C(=O)N(CC)C2C1NN=c1s/c(=C\c3cccc(F)c3)c(=O)n12` (stereo not given), for which the growth is 5.59% (active) in the assay on DU-145 prostate; 8.99% (active) in the assay with K-562 leukemia; 48.7% in the assay on MALME-3M melanoma; 25.8% with MDA-MB-231 breast; 58.3% in the assay with SF-268 CNS; 9.94% (active) in the assay on SF-295 CNS. The growth in the assay with SF-539 CNS was -9.53% (active); with M14 melanoma, 47.6%.

`Clc1ccc(-c2nc(-c3ccco3)cn3ccnc23)cc1`: the growth in the assay on DU-145 prostate is 67.3%; in the assay on K-562 leukemia, 68.9%; with MALME-3M melanoma it was 77%; with RXF 393 renal it was 41.6%; in the assay with SF-268 CNS, 64.3%; with SF-295 CNS, 15.1%. For the same compound, the growth in the assay with SF-539 CNS was 62.2%; in the assay with UACC-257 melanoma it was 75.2%; in the assay on M14 melanoma it was 97.4%.

`C=CC(=O)N[C@H](/C=C/C(=O)OCC)Cc1ccc(-c2cc(Cl)cc(Cl)c2)cc1`: the growth with DU-145 prostate is 91.1%; in the assay on K-562 leukemia it was 89.4%; in the assay on MALME-3M melanoma, 87.6%; with MDA-MB-231 breast it was 72.9%; in the assay with SF-268 CNS, 84.7%; in the assay with SF-295 CNS, 83.1%. Besides, the growth was 99.9% in the assay with SF-539 CNS and 88.7% with M14 melanoma.

For the compound `CCN1C(=O)N(CC)C2C1NN=c1s/c(=C\c3ccccn3)c(=O)n12` (stereo not given), the growth is 9.45% (active) with DU-145 prostate; 8.75% (active) in the assay on K-562 leukemia; 22.4% in the assay on MALME-3M melanoma; 45.5% in the assay on MDA-MB-231 breast; 74.2% with SF-268 CNS; 3.21% (active) in the assay with SF-295 CNS. For the same compound, the growth is -19.8% (active) in the assay on SF-539 CNS and 13% with M14 melanoma.

For `NC(=O)c1c(NC(=O)c2ccc(OCC3CCCO3)cc2)sc2c1CCCC2` (stereo not given), the growth in the assay with DU-145 prostate was 105%; with K-562 leukemia, 134%; in the assay with MALME-3M melanoma, 82.4%; in the assay with MDA-MB-231 breast, 96.6%; in the assay on SF-268 CNS, 109%; with SF-295 CNS, 93.8%. The growth is 100% with SF-539 CNS and 108% in the assay with M14 melanoma.

In the case of `CCC(=O)Nc1ccccc1C#C/C=C\C#Cc1ccccc1SC`, the growth was 77.3% with DU-145 prostate; 56% in the assay with K-562 leukemia; 76.8% in the assay with MALME-3M melanoma; 47.9% with MDA-MB-231 breast; 63.9% with SF-268 CNS; 59.8% in the assay with SF-295 CNS. The figures for the growth in the assay on SF-539 CNS and in the assay on M14 melanoma were 60.1% and 59.9%, respectively.
